In PubChem BioAssay (NCI):
This is part of a sample that, as a whole, favours compounds with a hit. Of some 83,000 tested, about 20% had one in any assay.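 Interpretation: 100, growth as untreated; towards 0, rising growth inhibition; 0, no net growth; 0 to -100, cell death. Compounds scoring below 10 were considered active.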 Values without a mark were called inactive. Activity calls are given as the source filed them.

How the values were obtained:
Assay in all cases: NCI-60 one-dose screen, 48 h (100 = growth as untreated, 0 = no growth, -100 = all killed)
Settings in all cases: 10 µM unless noted
NCI-H23 lung = tested on: NCI-H23 lung
NCI-H226 lung = tested on: NCI-H226 lung
NCI-H322M lung = tested on: NCI-H322M lung
HOP-62 NSCLC = tested on: HOP-62 NSCLC
NCI-H460 lung = tested on: NCI-H460 lung
HOP-92 NSCLC = tested on: HOP-92 NSCLC
NCI-H522 lung = tested on: NCI-H522 lung
A549/ATCC NSCLC = tested on: A549/ATCC NSCLC
786-0 renal = tested on: 786-0 renal
COLO 205 colon = tested on: COLO 205 colon

Row | Compound | growth (NCI-H23 lung) | growth (NCI-H226 lung) | growth (NCI-H322M lung) | growth (HOP-62 NSCLC) | growth (NCI-H460 lung) | growth (HOP-92 NSCLC) | growth (NCI-H522 lung) | growth (A549/ATCC NSCLC) | growth (786-0 renal) | growth (COLO 205 colon)
1 | COc1cc(NCCCN=C(N)N)c2ncccc2c1 | 14.1% | 86.2% | 74% | 73% | 96.4% | 56.7% | -10.2% (active) | 84.8% | 95.4% | 89.8%
2 | CCCCCN(CCCCC)CC(O)c1cc(Cl)ccc1OC (stereo not given) | 37.6% | 65.2% | 62.2% | 4.36% (active) | 15.4% | -6.26% (active) | 21.4% | 42.2% | 24.7% | 13.3%
3 | O=C(CCCCCNC1=CC(=O)c2ccccc2C1=O)NCCC[Te]c1ccccc1 | -12.9% (active) | -54.6% (active) | -8.86% (active) | -51% (active) | -45.3% (active) | -32.4% (active) | -18.5% (active) | -45.4% (active) | -48.5% (active) | -57% (active)
4 | C[C@]12CC[C@H]3[C@@H](CC[C@]4(O)C[C@@H](O[C@@H]5O[C@H](CO)[C@@H](O[C@@H]6OC[C@@H](O)[C@H](O)[C@H]6O)[C@H](O)[C@H]5O)CC[C@]34C=O)[C@@]1(O)CC[C@@H]2C1=CC(=O)OC1 | -37.1% (active) | -2.96% (active) | -13.2% (active) | -68.4% (active) | -9.57% (active) | 43.7% | -35.2% (active) | -89.8% (active) | 0.0388% (active) | 17.8%
5 | CS(=O)(=O)CCN1CC2CCCC(C2)C1 | 99.7% | 121% | 127% | 103% | 110% | 109% | 97.9% | 99.9% | 95.6% | 99%
6 | COC(=O)[C@H](Cc1ccccc1)NC(=O)c1csc([C@@H](C[C@H](C(C)C)N(C)C(=O)[C@@H](NC(=O)[C@H]2CCCN2C)C2CC2)OC(C)=O)n1 | 35.9% | 58% | 50.3% | 34.9% | 4.53% (active) | 8.6% (active) | 0.953% (active) | 23.2% | 31.6% | -26.7% (active)
7 | COC(=O)[C@@H](C)C[C@H](Cc1ccccc1)NC(=O)c1cccc([C@@H](C[C@H](C(C)C)N(C)C(=O)[C@@H](NC(=O)[C@H]2CCCCN2C)C(C)C)OC(C)=O)n1 | 38.9% | 68.1% | 47.6% | 23.2% | 7.05% (active) | 53.7% | -22.2% (active) | 14.2% | 14.4% | -54.5% (active)
8 | C[C@@]12CC=C3c4nc(Nc5cccc(O)c5)sc4CC[C@]3(C)[C@H]1CC[C@]1(C)C(=O)CC[C@@H]21 | 63.7% | 94.5% | 72.8% | 27.5% | 43.9% | 64.3% | -56.4% (active) | 55.4% | -0.522% (active) | 34.4%
9 | ClCCN(CCCl)c1ccc(/C=N/Nc2ncnc3nc[nH]c23)cc1 | 68.8% | 79% | 97.7% | 82% | 39.1% | 81.3% | 61% | 87.7% | 80.2% | 90.5%
10 | C[C@]12C[C@@H](CO)[C@H](O)C[C@@H]1CC[C@@H]1[C@@H]2CC[C@]2(C)[C@@H](O)CC[C@@H]12 | 102% | 102% | 91.1% | 107% | 106% | 87.3% | 77.7% | 99.7% | 102% | 108%
11 | CN1CCC(c2c[nH]c3ccccc23)C1 (stereo not given) | 88.9% | 106% | 118% | 84.3% | 124% | 92.9% | 79.5% | 122% | 99.3% | 108%
12 | CC12CCC=CC1CCC1C2CCC2(C)C(c3ccc(=O)oc3)CCC12O (stereo not given) | -64% (active) | -92.3% (active) | -22.5% (active) | -71.9% (active) | -69.3% (active) | -10.7% (active) | -27.9% (active) | -52.1% (active) | -51.1% (active) | -50.9% (active)
13 | Cc1ccc(C(Cc2ccccc2)NCCO)cc1 (stereo not given) | 101% | 97.2% | 96.4% | 80.3% | 105% | 74.8% | 52.3% | 69.2% | 80.8% | 82.1%
14 | O=C([O][Hg][c]1ccccc1)c1ccccc1 | 1.89% (active) | 96.4% | 67.7% | -33.7% (active) | 11.7% | -61.3% (active) | -64.1% (active) | 76.2% | -93.8% (active) | -70% (active)
15 | O=C(CCl)c1ccc([N+](=O)[O-])o1 | 5.38% (active) | 42.9% | 98.4% | 86.4% | 76.3% | -56% (active) | -56.7% (active) | 106% | -28.7% (active) | -86% (active)
16 | COC(=O)[C@@H](C)C[C@H](Cc1ccccc1)NC(=O)c1csc([C@@H](C[C@H](C(C)C)N(C)C(=O)C2(NC(=O)[C@H]3CCCCN3C)CCC2)OC(C)=O)n1 | 18.6% | 48.7% | 43.6% | 18.8% | 4.21% (active) | 2.26% (active) | -13.8% (active) | 15.2% | 20.9% | -59.1% (active)
17 | CCOC(=O)[C@@H](C)C[C@H](Cc1ccccc1)NC(=O)c1csc([C@@H](C[C@H](C(C)C)N(C)C(=O)CNC(=O)[C@H]2CCCCN2C)OC(C)=O)n1 | 31.7% | 69.9% | 44.7% | 23.5% | 5.98% (active) | 47.5% | -12.8% (active) | 16.4% | 19.8% | -11.6% (active)
18 | COc1ccc(C2=CC(c3ccc(OC)c(OC)c3)c3c(c4ccccc4oc3=O)O2)cc1OC (stereo not given) | 63.4% | 89.5% | 35.8% | 49% | 9.23% (active) | -12.5% (active) | -43.7% (active) | 39.4% | 25.7% | 9.01% (active)
19 | CC(C)(NC(=O)O[C@@H]1CN2CCC1CC2)c1csc(-c2ccc(F)cc2)n1 | 96.3% | 89.9% | 98.9% | 99.4% | 101% | 98% | 95.4% | 101% | 99.3% | 111%
20 | CC(=O)Oc1ccccc1C(=O)NCCC[Se]C#N | -13.8% (active) | -22.8% (active) | 2.65% (active) | -38.8% (active) | 1.89% (active) | -18.5% (active) | 65.2% | 28.2% | 104% | 112%
21 | COc1ccc(C/C(C)=C(\c2ccc(OCCN3CCOCC3)cc2)c2ccc(OC(=O)Cc3ccccc3)cc2)cc1 | -18.3% (active) | -26.6% (active) | -8.3% (active) | -74.1% (active) | -73.3% (active) | -76.7% (active) | -87.6% (active) | 0.132% (active) | -94.7% (active) | -90.1% (active)
22 | CCOC(=O)[C@@H](C)C[C@H](Cc1ccccc1)NC(=O)c1csc([C@@H](C[C@H](C(C)C)N(C)C(=O)[C@H](CCC(C)C)NC(=O)[C@H]2CCCCN2C)OC(C)=O)n1 | 25.3% | 27.7% | 28.2% | 13.8% | 5.8% (active) | -1.79% (active) | -27% (active) | 8.64% (active) | 3.93% (active) | -75.2% (active)
23 | CCn1c2ccccc2c2cc(C(=O)c3cccc4c3CCCN4)ccc21 | 100% | 92.2% | 102% | 95.7% | 101% | 101% | 115% | 106% | 99% | 102%
24 | CC[C@H](C)[C@H](NC(=O)C12CC(NC(C)=O)(C1)C2)C(=O)N(C)[C@H](C[C@@H](OC(C)=O)c1nc(C(=O)N[C@@H](Cc2ccccc2)C[C@H](C)C(=O)OC)cs1)C(C)C | 30.9% | 19.9% | 51.3% | 20.3% | 3.12% (active) | 19.9% | 1.64% (active) | 22.6% | 16% | -31.5% (active)
25 | O=C(CC1(O)C(=O)N(Cc2ccccc2)c2ccc(F)cc21)c1ccc(C(=O)NCC2CCC3(CC2)OOC2(CCCCC2)OO3)cc1 (stereo not given) | -70.8% (active) | -43.2% (active) | 50.1% | -56.6% (active) | -51.8% (active) | -71.8% (active) | -43.1% (active) | -52.4% (active) | -67% (active) | -63.3% (active)
